# Screening data: PubChem BioAssay, National Center for Advancing Translational Sciences (NCATS)
# An excerpt weighted towards active compounds, which were near 4.2% of everything screened.
# TRPV1 potentiator = HTS Assay for Compounds that Act as Potentiators of the Vanilloid Receptor 1. hit rate 0.02% among 320,000. TRPV1-expressing cells, Fluo-8 calcium influx, capsaicin EC20 potentiation. potentiation, % at 8.33 µM. AID 540277, 2011. Transient receptor potential cation channel subfamily V member 1 (Homo sapiens), Q8NER1; in the data active = potentiation above about 80%; inconclusive = between about 30% and that limit
#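 Cells expressing TRPV1 were dye-loaded with Fluo-8 and read kinetically: 10 s baseline, 3 min after compound (agonist portion), then 2 min after EC20 capsaicin (allosteric enhancer portion). Calcium-bound dye fluorescence at 480/520 nm.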
# D1 agonist = Allosteric Agonists of the Human D1 Dopamine Receptor: qHTS; HEK293 T-REx D1 cells, calcium flux, agonist mode; activation, % at 2 µM; hit rate 1% among 360,000; AID 504660, 2011; in the data active = activation above about 30%
# Target sequence (P21728 whole entry, looked up): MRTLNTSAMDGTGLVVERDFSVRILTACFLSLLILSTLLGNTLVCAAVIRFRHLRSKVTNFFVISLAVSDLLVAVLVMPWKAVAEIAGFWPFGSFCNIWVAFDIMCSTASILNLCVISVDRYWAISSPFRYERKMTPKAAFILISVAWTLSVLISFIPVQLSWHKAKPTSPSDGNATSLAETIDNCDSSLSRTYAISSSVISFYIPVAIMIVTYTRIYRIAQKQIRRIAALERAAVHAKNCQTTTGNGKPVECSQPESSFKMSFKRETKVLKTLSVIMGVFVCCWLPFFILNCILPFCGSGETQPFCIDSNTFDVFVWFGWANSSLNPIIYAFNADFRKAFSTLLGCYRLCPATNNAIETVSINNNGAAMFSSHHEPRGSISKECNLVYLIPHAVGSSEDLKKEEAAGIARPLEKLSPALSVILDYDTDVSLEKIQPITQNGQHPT
#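 Inducible HEK293 T-REx D1 cells, force-coupled to calcium signalling, were plated at 4000 cells/well with tetracycline and held overnight at 30 C. After no-wash calcium dye loading, compound-evoked calcium rise over 180 s flagged agonists.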
# D1 PAM = Potentiators of Human D1 Dopamine Receptor: qHTS; D(1A) dopamine receptor (Homo sapiens), P21728; HEK293 TREx D1 cells, calcium flux, dopamine EC20 potentiation; potentiation, % at 10 µM; hit rate 0.036% among 360,000; in the data active = potentiation above about 30%
# D1 antag = Antagonist of Human D 1 Dopamine Receptor: qHTS. D(1A) dopamine receptor (Homo sapiens), P21728. HEK293 TREx D1 cells, calcium flux, dopamine EC80; active compounds read low. activity change, negative = inhibition, % at 10 µM. hit rate 3.2% among 360,000; in the data active = activity change below about -30%
#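 HEK293 T-REx cells expressing inducible, force-coupled D1 receptor; no-wash Ca dye, 30–90 min RT. Cmpd → 180 s read at 1 Hz → EC80 DA → 180 s read.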
# TRPV1 agonist = HTS Assay for Compounds that Act as Agonists of the Vanilloid Receptor 1. Transient receptor potential cation channel subfamily V member 1 (Homo sapiens), Q8NER1. TRPV1-expressing cells, Fluo-8 calcium influx, agonist mode. activation, % at 8.33 µM. hit rate 0.19% among 320,000. AID 540275, 2011; in the data active = activation above about 80%; inconclusive = between about 30% and that limit
#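 Fluo-8 calcium influx in TRPV1-expressing cells, kinetic read (ex 480/em 520 nm). Compound added and read 3 min for agonist activity, followed by capsaicin at EC20 final and 2 min further read for enhancement.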
# A number is an active result; - = inactive; ? = inconclusive; . = not tested or not shown; ! = not confirmed by another sample.
SMILES,TRPV1 potentiator,D1 agonist,D1 PAM,D1 antag,TRPV1 agonist
COc1ccc2c(c1)CCc1c(C(=O)Nc3c(C)nn(Cc4ccccc4Cl)c3C)noc1-2,.,-,-,-40,.
O=C(C1CCN(S(=O)(=O)c2cccc3nonc23)CC1)N1CCN(c2ccccc2F)CC1,.,-,-,-37,.
Cc1ccc(-n2nc(C(=O)N3CCN(c4ccc(F)cc4)CC3)c(=O)n(C)c2=O)cc1,.,-,-,-,.
CCCCNC(=O)CSc1nc2cc3c(cc2c(=O)n1CCCC(=O)NCc1ccc2c(c1)OCO2)OCO3,.,-,-,-,.
Cc1ccc(S(=O)(=O)N2CCC(C(N)=O)CC2)cc1[N+](=O)[O-],?,-,-,-39,-
Cc1ccc(NC(=O)Cc2ccc([N+](=O)[O-])cc2)c(Br)c1,-,-,-,-45,-
O=C(Cn1cc(S(=O)(=O)c2ccccc2)c(=O)c2cc3c(cc21)OCO3)Nc1ccc(Cl)cc1,.,-,-,-,.
COCCNC(=O)/C(C#N)=C/c1ccc(N2CCOCC2)o1,-,-,-,-,-
CC1CCN(S(=O)(=O)c2ccc3c(c2)oc(=O)n3CC(=O)NCc2ccc(F)cc2)CC1,.,87,-,-57,.
CCCCCn1c(CCNC(=O)c2cccc(C)c2)nc2ccccc21,.,-,-,-,.
COc1ccccc1Nc1nc(-c2cccc([N+](=O)[O-])c2)cs1,-,-,-,-,-
CC(C)OCCCNC(=O)c1ccc(Cn2c(=O)c3cccn3c3cccnc32)cc1,.,-,-,-,.
COc1ccccc1N1CCN(S(=O)(=O)c2cc(C(=O)Nc3ccc(Oc4ccccc4)cc3)ccc2F)CC1,.,-,-,-,.
CCOC(=O)c1ccc2c(c1)nc(SCC(=O)c1ccco1)n2CC,-,-,-,-34,-
COc1cc2c(cc1OC)C(COc1ccc(C(C)C)cc1)N(C(=O)c1ccc(S(=O)(=O)N3CCCC3)cc1)CC2 (stereo not given),.,-,-,-,.
O=C(Nc1nc2c(ccc3ccccc32)s1)c1cc([N+](=O)[O-])ccc1N1CCOCC1,-,-,-,-,-
COc1ccccc1NC(=O)CSCc1cc(=O)c2cccc(Cl)c2[nH]1,.,-,-,-48,.
c1ccc(-n2nnnc2-n2ccnc2)cc1,-,-,-,-97,-
CCCCCCn1c(SCC(=O)OC)nc2c1c(=O)[nH]c(=O)n2C,-,-,37,-,-
CC1CCN(CC(=O)Nc2ccc(S(=O)(=O)N3CCCC(C)C3)cc2)CC1 (stereo not given),-,-,-,-32,-
CCCCSc1nnc2c(n1)OC(c1ccc(Br)s1)Nc1ccccc1-2 (stereo not given),.,-,-,-,.
CCCCc1ccc(NC(=S)N2CCC(O)CC2)cc1,-,-,-,-,85
COC(=O)c1cc(Nc2cc(C)c3ccc(O)cc3n2)cc(C(=O)OC)c1,-,-,-,-,-
COc1ccc(N2CCN(C(=O)Cc3coc4ccc(C)cc34)CC2)cc1,.,-,-,-68,.
O=S(=O)(c1ccccc1)c1nc(-c2cccs2)oc1SCc1ccccc1F,.,-,-,-,.
COc1ccc(NC(=O)c2cccc(S(=O)(=O)N3CCc4ccccc43)c2)cn1,-,-,-,-30.6,-
O=S(=O)(c1ccccc1)c1nc(-c2ccco2)oc1SCc1ccc(F)cc1,.,-,-,-,.
COc1ccc(CCN(C)C2CCCN(S(=O)(=O)c3ccc(C)cc3)C2)cc1OC (stereo not given),-,-,-,-37,-
COc1ccccc1C(=O)Nc1ccc(OCc2cc(=O)n3cccc(C)c3n2)cc1,.,-,-,-,.
